# Results taken from PubChem BioAssay (NCATS).
# Results filed as inconclusive are left out. Some of the results follow. Calls of active or inactive are those of the source. The call rests on the fitted dose curve; in most records, active means well fitted curve in the direction sought with a large enough effect; inconclusive means small, poorly fitted or top-dose-only effect, or another doubt; inactive means no such curve, though single readings can be large; an effect the other way counts as inactive or inconclusive. Bridge positions count the residues as written; N and C are the ends. Square brackets hold non-standard residues; d marks the D form. Peptide text beside a SMILES is read from it. * marks the point of attachment. ξ: configuration not given here. Octanoyl(6-Me) = CCC(C)CCCCC(=O)*; ξThr(3R) = C[C@@H](O)C(N)C(=O)O; dDab = NCC[C@@H](N)C(=O)O; Dab = NCC[C@H](N)C(=O)O
# What was measured:
# [1] = target: ATPase family AAA domain-containing protein 5 (Homo sapiens) (UniProt Q96QE3); test: HTS assay for small molecules that inhibit ELG1-dependent DNA repair in human embryonic kidney (HEK293T) cells expressing luciferase-tagged ELG1: Hit Confirmation (AID 624248); conditions: HEK293T ELG1-luciferase levels, luminescence, cells co-treated with 5-fluorouridine; series mostly up to 46.1 µM; further: nearly all actives have a fitted effect of over 55% in size; further: potency means the concentration at half of the fitted maximal effect
# Summary of the method: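 HEK293T cells expressing luciferase-tagged ELG1 treated with 5-fluorouridine plus compound for 16 h at 37 C; luciferase activity then measured with ONE-Glo after 30 min at room temperature.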
# [2] = target: ATPase family AAA domain-containing protein 5 (Homo sapiens) (UniProt Q96QE3); test: qHTS screen for small molecules that inhibit ELG1-dependent DNA repair in human embryonic kidney (HEK293T) cells expressing luciferase-tagged ELG1: Hit Confirmation using MMS Stimulated ELG1 (AID 624249); conditions: HEK293T luciferase-tagged ELG1 level; series mostly up to 46.1 µM; further: nearly all actives have a fitted effect of over 60% in size; further: potency means the concentration at half of the fitted maximal effect
# Summary of the method: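 Reporter gene format: suppression of MMS-induced ELG1-luciferase signal in HEK293T cells. MMS is present at 10 µM final, compound incubation lasts 16 h, and detection is by Amplight luciferase reagent.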
# [3] = target: Luciferin 4-monooxygenase (Photinus pyralis) (UniProt P08659); test: Biochemical firefly luciferase enzyme assay for NPC (AID 624030);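 further: purified P. pyralis luciferase at 10 nM with luciferin and ATP substrate; nearly all actives have a fitted effect of over 70% in size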; conditions: purified P. pyralis luciferase, luminescence, 5 min; series mostly up to 58.6 µM
# Summary of the method: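 Purified P. pyralis luciferase at 10 nM in 50 mM Tris Acetate (final), luminescence read within 5 minutes of enzyme addition to compounds. Activity normalised to PTC124 versus DMSO; concentration-response curves classed by r2, magnitude and activity.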
# [4] = target: Cytochrome P450 3A4 (Homo sapiens) (UniProt P08684); test: qHTS Assay for Activators of Cytochrome P450 3A4 (AID 885); conditions: recombinant CYP3A4, Luciferin-PPXE luminescence, 60 min; series mostly up to 57.1 µM; further: nearly all actives have a fitted effect of over 65% in size
# Summary of the method: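 Using 20nM recombinant human CYP3A4 in potassium phosphate (200mM), substrate Luciferin-PPXE at 25uM, luminescent luciferin detection followed a 60-min RT NADPH reaction; data scaled to 57 uM ketoconazole.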
# [5] = Confirmation and Secondary Assay for Modulators of Hemoglobin Beta Chain Splicing at IVS2 654 locus (AID 910); conditions: HeLa EGFP-654 splicing reporter, GFP fluorescence, 48 h; series mostly up to 46.1 µM;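 further: HeLa cells stably carrying EGFP split by mutant beta-globin IVS2-654 intron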
# Summary of the method: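 HeLa cells stably expressing EGFP interrupted by β-globin IVS2-654 intron, seeded overnight in Opti-MEM/2% FCS, then treated 2 days at 37 °C. Restored splicing read as total peak GFP intensity per well by laser scanning cytometry (488 nm excitation, 500–520 nm emission); 500 nM antisense PNA as control.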
# [6] = Confirmation and Secondary Assay for Modulators of Hemoglobin Beta Chain Splicing at IVS2 705 locus (AID 930); conditions: HeLa EGFP-705 splicing reporter, GFP fluorescence, 48 h; series mostly up to 46.1 µM;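 further: HeLa cells stably expressing the EGFP-705 splicing reporter; GFP fluorescence per well restored by corrected splicing of the IVS2-705 intron in EGFP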
# Summary of the method: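 Fluorescence gain (488 nm laser, 500-520 nm PMT) reflects restored correct splicing of a mutant IVS2-705 intron inside EGFP in stably transfected HeLa cells after 2-day compound treatment.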
# [7] = target: Tumor susceptibility gene 101 protein (Homo sapiens) (UniProt Q99816); test: qHTS Assay for Iinhibitors of HIV-1 Budding by Blocking the Interaction of PTAP/TSG101: Hit Validation (AID 651600); conditions: PTAP peptide/TSG101 UEV interaction, biochemical assay; series mostly up to 57.5 µM; further: potency means the concentration at half of the fitted maximal effect; nearly all actives have a fitted effect of over 70% in size
# Summary of the method: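 Fluorescence polarization binding assay: Tsg101 binding domain (10 uM) mixed with compounds and FITC-labeled PTAP peptide (50 nM) in HEPES pH 7.5, 0.15 M NaCl, 0.01% Tween 20, EDTA, TCEP; 20 min at r.t.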
# Chain of ATPase family AAA domain-containing protein 5 (Homo sapiens) (Q96QE3 whole entry, looked up, the tested form may be a part): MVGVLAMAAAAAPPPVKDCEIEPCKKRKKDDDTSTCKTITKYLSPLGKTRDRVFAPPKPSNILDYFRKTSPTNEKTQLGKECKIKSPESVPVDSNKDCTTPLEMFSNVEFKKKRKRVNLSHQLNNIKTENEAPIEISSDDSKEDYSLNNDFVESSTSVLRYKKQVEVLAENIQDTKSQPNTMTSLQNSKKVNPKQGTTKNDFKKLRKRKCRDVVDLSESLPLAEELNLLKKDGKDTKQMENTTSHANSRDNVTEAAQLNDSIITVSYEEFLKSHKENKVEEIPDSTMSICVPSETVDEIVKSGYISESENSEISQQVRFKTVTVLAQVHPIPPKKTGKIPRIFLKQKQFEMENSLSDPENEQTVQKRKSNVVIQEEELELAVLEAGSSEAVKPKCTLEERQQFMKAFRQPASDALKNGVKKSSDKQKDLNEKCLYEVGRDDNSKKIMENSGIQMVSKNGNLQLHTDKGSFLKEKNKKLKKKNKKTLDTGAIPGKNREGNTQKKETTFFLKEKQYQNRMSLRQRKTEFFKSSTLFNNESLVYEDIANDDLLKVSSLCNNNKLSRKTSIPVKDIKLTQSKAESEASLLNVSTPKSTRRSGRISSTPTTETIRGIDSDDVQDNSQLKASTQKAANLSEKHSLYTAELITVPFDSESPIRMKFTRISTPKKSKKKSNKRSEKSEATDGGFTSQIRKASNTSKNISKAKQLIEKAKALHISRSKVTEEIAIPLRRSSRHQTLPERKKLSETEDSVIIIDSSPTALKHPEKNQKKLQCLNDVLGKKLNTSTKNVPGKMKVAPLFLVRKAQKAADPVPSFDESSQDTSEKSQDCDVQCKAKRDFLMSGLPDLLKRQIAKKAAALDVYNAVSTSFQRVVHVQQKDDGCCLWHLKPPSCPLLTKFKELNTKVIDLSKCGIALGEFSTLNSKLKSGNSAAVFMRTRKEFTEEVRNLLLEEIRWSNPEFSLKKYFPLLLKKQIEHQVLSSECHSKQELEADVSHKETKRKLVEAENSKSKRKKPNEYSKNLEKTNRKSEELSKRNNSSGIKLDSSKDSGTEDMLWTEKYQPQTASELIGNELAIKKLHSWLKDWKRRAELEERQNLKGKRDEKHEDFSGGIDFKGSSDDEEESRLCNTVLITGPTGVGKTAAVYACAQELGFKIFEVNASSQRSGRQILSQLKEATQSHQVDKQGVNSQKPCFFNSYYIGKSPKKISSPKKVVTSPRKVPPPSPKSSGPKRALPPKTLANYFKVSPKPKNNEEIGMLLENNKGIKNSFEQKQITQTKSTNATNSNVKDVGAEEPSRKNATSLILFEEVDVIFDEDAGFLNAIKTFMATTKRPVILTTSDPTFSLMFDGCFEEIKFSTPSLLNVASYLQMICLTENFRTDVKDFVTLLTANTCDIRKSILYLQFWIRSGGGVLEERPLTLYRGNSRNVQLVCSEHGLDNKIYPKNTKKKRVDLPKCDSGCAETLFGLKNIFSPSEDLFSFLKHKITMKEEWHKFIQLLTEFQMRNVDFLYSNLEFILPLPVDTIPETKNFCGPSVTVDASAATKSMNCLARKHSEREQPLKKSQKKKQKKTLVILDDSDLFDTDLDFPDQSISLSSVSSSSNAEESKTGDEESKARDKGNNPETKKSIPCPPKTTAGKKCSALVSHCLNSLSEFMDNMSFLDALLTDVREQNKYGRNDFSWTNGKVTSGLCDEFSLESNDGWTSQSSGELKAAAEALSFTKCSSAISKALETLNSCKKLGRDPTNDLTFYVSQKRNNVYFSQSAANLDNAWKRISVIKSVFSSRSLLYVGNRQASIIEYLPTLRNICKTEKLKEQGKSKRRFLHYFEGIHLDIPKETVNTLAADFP
# Chain of Luciferin 4-monooxygenase (Photinus pyralis) (P08659 whole entry, looked up): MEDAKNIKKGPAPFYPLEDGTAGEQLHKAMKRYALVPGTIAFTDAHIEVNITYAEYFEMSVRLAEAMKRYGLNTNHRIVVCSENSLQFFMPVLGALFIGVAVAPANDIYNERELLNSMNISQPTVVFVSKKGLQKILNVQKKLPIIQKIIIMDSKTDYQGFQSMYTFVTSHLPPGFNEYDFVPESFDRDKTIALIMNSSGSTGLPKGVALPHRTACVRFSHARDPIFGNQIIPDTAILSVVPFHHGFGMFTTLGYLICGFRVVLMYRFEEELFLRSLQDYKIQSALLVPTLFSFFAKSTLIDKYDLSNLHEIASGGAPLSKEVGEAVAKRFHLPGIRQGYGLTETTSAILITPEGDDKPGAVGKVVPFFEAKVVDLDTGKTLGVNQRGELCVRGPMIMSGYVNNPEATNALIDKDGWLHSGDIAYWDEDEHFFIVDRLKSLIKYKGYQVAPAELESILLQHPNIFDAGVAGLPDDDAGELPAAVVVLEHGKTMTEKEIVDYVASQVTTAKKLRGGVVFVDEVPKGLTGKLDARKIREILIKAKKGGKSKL
# Chain of Cytochrome P450 3A4 (Homo sapiens) (P08684 whole entry, looked up): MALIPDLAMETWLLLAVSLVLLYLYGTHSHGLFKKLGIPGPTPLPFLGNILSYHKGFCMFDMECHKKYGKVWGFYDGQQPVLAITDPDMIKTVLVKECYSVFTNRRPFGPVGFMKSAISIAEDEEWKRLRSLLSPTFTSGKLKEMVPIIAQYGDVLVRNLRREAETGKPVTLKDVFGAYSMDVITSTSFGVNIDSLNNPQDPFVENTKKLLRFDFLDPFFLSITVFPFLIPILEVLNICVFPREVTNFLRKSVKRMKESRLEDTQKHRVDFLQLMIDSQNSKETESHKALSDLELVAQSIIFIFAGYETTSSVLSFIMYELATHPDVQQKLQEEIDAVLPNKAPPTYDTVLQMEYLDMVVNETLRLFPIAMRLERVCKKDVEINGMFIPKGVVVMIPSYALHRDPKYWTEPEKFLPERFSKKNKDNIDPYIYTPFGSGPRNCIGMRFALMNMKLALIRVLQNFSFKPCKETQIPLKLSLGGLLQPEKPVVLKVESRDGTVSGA
# Chain of Tumor susceptibility gene 101 protein (Homo sapiens) (Q99816 whole entry, looked up, the tested form may be a part): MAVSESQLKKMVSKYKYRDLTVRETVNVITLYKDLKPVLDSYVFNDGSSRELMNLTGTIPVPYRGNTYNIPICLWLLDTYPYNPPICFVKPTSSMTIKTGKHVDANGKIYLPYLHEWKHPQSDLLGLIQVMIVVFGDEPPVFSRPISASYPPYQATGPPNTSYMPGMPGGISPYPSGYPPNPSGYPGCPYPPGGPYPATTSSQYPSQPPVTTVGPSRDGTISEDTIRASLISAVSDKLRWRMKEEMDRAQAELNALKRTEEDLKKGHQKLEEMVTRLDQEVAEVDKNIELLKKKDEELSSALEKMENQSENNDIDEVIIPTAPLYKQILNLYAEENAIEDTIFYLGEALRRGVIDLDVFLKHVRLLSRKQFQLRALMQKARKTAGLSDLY
smiles,measurement,setting,value
CC12CCC(C(=O)N3CCN(c4ncccn4)CC3)(c3nc4ccccc4nc31)C2(C)C (stereo unspecified),Potency,[1],7.91 µM (active)
Clc1ccc2nc(-c3ccccc3)nc(C(Cl)Cl)c2c1,Potency,[1],3.53 µM (active)
same,Potency,[2],2.23 µM (active)
CO[C@]1(NC(=O)Cc2cccs2)C(=O)N2C(C(=O)O)=CC(COC(N)=O)S[C@H]21 (stereo partly specified),Potency,[3],inactive
CC(=O)c1c(C)n(-c2ccc(C)cc2)c2ccc(O)cc12,Potency,[1],inactive
same,Potency,[2],inactive
COc1ccc(S(=O)(=O)Nc2ccc3oc(C)c(C(C)=O)c3c2)cc1,Potency,[2],3.97 µM (active)
COc1ccc(CSc2nc(N3CCOCC3)c3c(c2C#N)CC(C)(C)OC3)cc1,Potency,[1],0.889 µM (active)
same,Potency,[2],inactive
CS(=O)(=O)c1ccc2nc(NC(=O)C3CCCCC3)sc2c1,Potency,[1],6.28 µM (active)
same,Potency,[2],inactive
[2H]c1c([2H])c([2H])c2c([nH]c(=S)n2C2CCN(CCCC(=O)c3ccc(F)cc3)CC2)c1[2H],Potency,[3],inactive
O=C(CO)NCCCOc1cccc(CN2CCCCC2)c1,Potency,[3],inactive
CN(CC1CCCO1)S(=O)(=O)c1ccc(C(=O)Nc2ccc(F)cc2)cc1 (stereo unspecified),Potency,[1],9.96 µM (active)
same,Potency,[2],22.3 µM (active)
O=C(CO)[C@@H](O)C(O)[C@@H](O)CO (stereo partly specified),Potency,[3],inactive
CCC(C)CCCCC(=O)N[C@@H](CCN)C(=O)N[C@H](C(=O)N[C@@H](CCN)C(=O)N[C@H]1CCNC(=O)C([C@@H](C)O)NC(=O)[C@@H](CCN)NC(=O)[C@H](CCN)NC(=O)[C@H](CC(C)C)NC(=O)[C@@H](CC(C)C)NC(=O)[C@H](CCN)NC1=O)[C@@H](C)O (stereo partly drawn) ({Octanoyl(6-Me)}-[Dab]T[Dab][Dab][Dab][dL]L[Dab][dDab][ξThr(3R)]; lactam 4-C),Potency,[3],inactive
CCC(=O)OCC(=O)C1(OC(=O)CC)C(C)CC2C3CCC4=CC(=O)C=CC4(C)C3(Cl)C(O)CC21C (stereo unspecified),Potency,[4],inactive
same,outcome,[5],inactive
same,outcome,[6],inactive
same,Potency,[3],inactive
Cc1ccc(N(Cc2ccc(C(=O)Nc3ccccc3C(=O)NCc3ccco3)cc2)S(C)(=O)=O)cc1C,Potency,[1],6.28 µM (active)
OCCCNc1nccc(-c2cc(Nc3cccc(Cl)c3)ncn2)n1,Potency,[1],0.792 µM (active)
same,Potency,[2],0.629 µM (active)
COc1ccc(-c2nn(-c3ccccc3)cc2/C=C\C(=O)N2CCOCC2)cc1[N+](=O)[O-],Potency,[1],1.41 µM (active)
same,Potency,[2],inactive
NC(=O)c1sc2nc3c(c(-c4ccccc4)c2c1N)CCC3,Potency,[1],1.77 µM (active)
same,Potency,[2],7.05 µM (active)
COc1ccccc1C(=O)Nc1ccc(C)c(S(=O)(=O)N2CCCCC2)c1,Potency,[1],14.1 µM (active)
same,Potency,[2],14.1 µM (active)
CCC(C)C1OC2(C=CC1C)CC1CC(C/C=C(/C)C(OC3CC(OC)C(OC4CC(OC)C(NC(C)=O)C(C)O4)C(C)O3)C(C)/C=C\C=C3\COC4C(O)C(C)=CC(C(=O)O1)C34O)O2 (stereo unspecified),Potency,[3],inactive
COc1ccc(NS(=O)(=O)c2ccc(Oc3c(C#N)cccc3C#N)cc2)cc1,Potency,[2],3.15 µM (active)
Nc1nnc(SCC(=O)Nc2ccc3nc(SCC(=O)Nc4ccccc4)sc3c2)s1,Potency,[1],0.888 µM (active)
same,Potency,[2],4.99 µM (active)
OCC1OC(OC2C(CO)OC(OC3C(CO)OC(O)C(O)C3O)C(O)C2O)C(O)C(O)C1O (stereo unspecified),Potency,[3],inactive
CCc1ccc(N(CC)c2ncnc3nc[nH]c23)cc1,Potency,[1],4.99 µM (active)
same,Potency,[2],17.7 µM (active)
Cc1ccc(C)c(S(=O)(=O)N2CCN(c3ncnc4sccc34)CC2)c1,Potency,[1],4.99 µM (active)
same,Potency,[2],2.81 µM (active)
O=S(=O)(O)OCC1OC(OC2(COS(=O)(=O)O)OC(COS(=O)(=O)O)C(OS(=O)(=O)O)C2OS(=O)(=O)O)C(OS(=O)(=O)O)C(OS(=O)(=O)O)C1OS(=O)(=O)O (stereo unspecified),Potency,[3],inactive
C[N+](C)(C)CCOP(=O)(O)OP(=O)([O-])OCC1OC(n2ccc(N)nc2=O)[C@H](O)[C@@H]1O (stereo partly specified),Potency,[3],inactive
Cc1ccccc1NC(=O)CSc1nc2ccc(Nc3nc(N4CCOCC4)nc(N4CCOCC4)n3)cc2s1,Potency,[1],3.15 µM (active)
O=C(C1CCCN(S(=O)(=O)c2ccccc2)C1)N1CCN(c2ccc(F)cc2)CC1 (stereo unspecified),Potency,[2],4.45 µM (active)
CO/N=C(\C(=O)N[C@@H]1C(=O)N2C(C(=O)[O-])=C(C[n+]3cccc4c3CCCC4)CS[C@H]12)c1csc(N)n1,Potency,[3],inactive
O=C1C=C(CO)OCC1=O,Potency,[3],inactive
COc1ccc(NC(=O)c2sc3nc(C)nc(N4CCN(c5ccccn5)CC4)c3c2C)c(OC)c1,Potency,[1],3.97 µM (active)
COc1ccc(NC(C)=O)cc1NC(=O)CN1CCN(C2c3ccccc3-c3ccccc32)CC1,Potency,[1],2.81 µM (active)
Cc1ccc(Nc2nc(N3CCOCC3)nc(N3CCOCC3)n2)cc1Cl,Potency,[1],1.99 µM (active)
Cc1cc2oc(=O)cc(CN3CCN(S(=O)(=O)c4cccs4)CC3)c2cc1C(C)C,Potency,[1],3.53 µM (active)
same,Potency,[2],8.88 µM (active)
CCN(CC)c1ccc2cc(NC(=O)CCC(=O)O)c(=O)oc2c1,Potency,[7],18.3 µM (active)
